Results reported in PubChem BioAssay (NCI).
Compounds without any hit were thinned out: in the full panel of roughly 83,000, 20% have a hit.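 Single-concentration screen, 48 h exposure, 96-well plates. Endpoint: percent growth. Below 10 = active.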 The source made the active and inactive calls.

Columns and labels:
Test in all cases: NCI-60 one-dose screen, 48 h (100 = growth as untreated, 0 = no growth, -100 = all killed)
[1] = tested on: EKVX NSCLC; conditions: 10 µM unless noted
[2] = tested on: SN12C renal; conditions: 10 µM unless noted
[3] = tested on: UO-31 renal; conditions: 10 µM unless noted
[4] = tested on: TK-10 renal; conditions: 10 µM unless noted
[5] = tested on: ACHN renal; conditions: 10 µM unless noted
[6] = tested on: CAKI-1 renal; conditions: 10 µM unless noted
[7] = tested on: A498 renal; conditions: 10 µM unless noted
[8] = tested on: SR leukemia; conditions: 10 µM unless noted
[9] = tested on: RPMI-8226 leukemia; conditions: 10 µM
[10] = tested on: OVCAR-8 ovarian; conditions: 10 µM unless noted
[11] = tested on: OVCAR-5 ovarian; conditions: 10 µM unless noted
[12] = tested on: OVCAR-4 ovarian; conditions: 10 µM unless noted
[13] = tested on: SK-OV-3 ovarian; conditions: 10 µM
[14] = tested on: IGROV1 ovarian; conditions: 10 µM unless noted
[15] = tested on: OVCAR-3 ovarian; conditions: 10 µM unless noted
[16] = tested on: HS 578T breast; conditions: 10 µM unless noted
[17] = tested on: NCI/ADR-RES ovarian; conditions: 10 µM unless noted
[18] = tested on: CCRF-CEM leukemia; conditions: 10 µM unless noted
[19] = tested on: MOLT-4 leukemia; conditions: 10 µM unless noted

Measured: growth

CC(C)OC1=C(Cl)C(=O)c2ccccc2C1=O
inactive: [1] 103% | [2] 90.5% | [3] 76.7% | [4] 110% | [5] 98.5% | [6] 106% | [7] 112% | [9] 24.5% | [10] 75.9% | [11] 101% | [12] 71.9% | [13] 103% | [14] 99.1% | [15] 78% | [16] 81.5% | [17] 87.2%
active: [8] 9.89%

Clc1nc(-c2ccccn2)nc2sc3c(c12)CCCCCC3
active: [5] -20.4% | [6] -65.2%
inactive: [2] 84.9% | [3] 16.4% | [7] 118% | [18] 72.4% | [19] 67.7% | [8] 66.3% | [9] 95.5% | [10] 87.1% | [11] 108% | [12] 85.7% | [13] 105% | [14] 89.8% | [15] 108% | [16] 91.3% | [17] 89.3%

Oc1ccc2ccccc2c1C1NN=C(c2ccccc2)S1 (stereo unspecified)
inactive: [1] 27.4% | [2] 17.2% | [4] 49% | [5] 10.9% | [7] 31.3% | [19] 13% | [9] 19.6% | [10] 15.6% | [11] 43.2% | [12] 22.3% | [13] 15.4% | [15] 35.1% | [16] 57.7% | [17] 19.5%
active: [6] -1.25% | [8] 2.39%

CC(=O)Nc1ccc(Sc2ccc([N+](=O)[O-])o2)cc1
active: [5] -28.1% | [9] 9.87% | [10] -1.51% | [15] -8.53%
inactive: [1] 76.4% | [2] 54.2% | [4] 64.9% | [7] 120% | [19] 33.2% | [8] 26.1% | [11] 94.8% | [12] 23.5% | [13] 120% | [14] 42.2% | [16] 46.8% | [17] 15.9%

CC(C)(C)[Si](C)(C)OC1[C@@H](COC(N)=O)O[C@@H](n2cnc3c(N)ncnc32)[C@H]1O[Si](C)(C)C(C)(C)C (stereo partly specified)
inactive: [2] 102% | [3] 51.9% | [5] 89.1% | [6] 91.9% | [7] 106% | [18] 50.3% | [9] 21.6% | [10] 84.9% | [11] 99.2% | [13] 91.7% | [14] 113% | [15] 75.6% | [16] 88.5% | [17] 87.4%
active: [19] -40.1% | [8] -31.8%

COc1ccccc1-n1c(SCc2cc(OC)c(OC)c(OC)c2)nc2ccc(Cl)cc2c1=O
inactive: [2] 70.3% | [3] 42.6% | [5] 44.2% | [6] 42.6% | [19] 15.4% | [8] 16.1% | [9] 17.4% | [10] 55.3% | [11] 53.3% | [13] 59.5% | [14] 47.7% | [16] 39.6% | [17] 20.2%
active: [7] 5.01% | [18] 2.88%

O=c1[nH]c(=S)[nH]c(=O)n1Cc1cccc2ccccc12
inactive: [2] 101% | [3] 93% | [5] 97.7% | [6] 86.9% | [7] 85.4% | [18] 105% | [19] 99.7% | [8] 102% | [9] 106% | [10] 99.7% | [11] 107% | [12] 93.4% | [13] 102% | [14] 115% | [15] 113% | [16] 102% | [17] 108%

Nc1c(Br)cc(Br)cc1-c1n[nH]c(=O)[nH]c1=O
inactive: [2] 109% | [3] 74.3% | [5] 91.9% | [6] 86.4% | [7] 91.7% | [19] 65.8% | [9] 99.6% | [10] 105% | [11] 97.2% | [12] 98.5% | [13] 93.4% | [14] 105% | [15] 113% | [16] 78.3% | [17] 103%
active: [8] 7.84%

COCCOC1=C(Cl)C(=O)c2ccccc2C1=O
inactive: [1] 38.9% | [2] 33.4% | [4] 97.9% | [5] 23.7% | [7] 67.6% | [10] 13.2% | [11] 31.6% | [13] 87.5% | [14] 21% | [17] 20.4%
active: [3] -20.2% | [8] 0.0172% | [9] 6.59% | [12] -21.6% | [15] -13.3% | [16] 4.85%
